Reference: PubChem BioAssay AID1775 (NMMLSC, 2009)
The whole screen tested about 220,000 compounds, of which about 820 (0.37%) were called active. Only a selection was taken, and actives are over-represented in it overall. Values without a mark were called inactive. Cut-off read from the data, not from the text of the source: active = fluorescence above about 47; inactive = the rest.

Experiment: green autofluorescence of compounds with avidin beads – biophysical, 488/530 nm, flow cytometry, artefact control, profiling panel (AID 1775)
Details: compound fluorescence 488/530 nm, at 10 µM, hits give high values

Structure (SMILES) | fluorescence (KMESF)
COc1cccc(C(=O)N2CCCC(CCC(=O)NCc3ccc(F)c(F)c3)C2)c1 (stereo not given) | 8
C=CC1C(OC2OC(CO)C(O)C(O)C2O)OC=C(C(=O)OC)C1CC1CC(=O)CC(CC(=O)CCc2ccc(O)cc2)O1 (stereo not given) | 8
Cc1ccc(S(=O)(=O)CC(=O)Nc2c(C)n(C)n(-c3ccccc3)c2=O)cc1 | 12
N/C(=N\OC(=O)CCn1cccc(C(F)(F)F)c1=O)c1ccc(OC(F)(F)F)cc1 | 8
CC(C)Cn1cnc2c1c(=O)n(CC(O)c1ccccc1)c(=O)n2CC(C)C (stereo not given) | 67 (active)
Cc1ccc(-n2c(C)cc(C(=O)CSc3nnc4ccccn34)c2C)cc1 | 11
COc1ccc(Cl)cc1N(CC(=O)N/N=C/c1ccc(OCC(N)=O)cc1)S(C)(=O)=O | 10
COc1ccc(CCN2C(=O)N(c3ccc(OC)cc3)C(=O)C2CC(=O)Nc2ccc(OC)cc2)cc1 (stereo not given) | 6
CCNC(=O)CCc1nc(-c2ccc(C(C)(C)C)cc2)no1 | 49 (active)
Nc1c(-c2ccc(F)cc2)cnn1C1CCS(=O)(=O)C1 (stereo not given) | 7
Cc1ccc(S(=O)(=O)N(C)CC(=O)NC2CCCC2)cc1 | 10
Cc1nnc(OCC(=O)NCCC2=CCCCC2)c2ccccc12 | 20
CCOC(=O)c1sc(/N=C/Nc2nc(C)c(C(=O)OCC)s2)nc1C | 54 (active)
CCCC1C(c2ccccc2)C(C#N)(C#N)C2(C#N)CC1(N)NC2=O (stereo not given) | 90 (active)
Cc1ccc2nc(-c3cccnc3)c(NC3CCCC3)n2c1 | 9
Cc1ccccc1CN1CCN(C(=O)c2cccc(F)c2)CC1 | 4
C=CCn1c(=S)sc2c(=O)[nH]c(C)nc21 | 3
Cc1ccc(S(=O)(=O)/N=C(/NC(=S)Nc2c(C)n(C)n(-c3ccccc3)c2=O)c2ccccc2)cc1 | 53 (active)
O=C(CCC1CCCN(Cc2ccc(O)c(Cl)c2)C1)NCc1ccccc1F (stereo not given) | 12
Cc1ccc(C(=O)Nc2nnc(-c3ccncc3)s2)o1 | 9
Cc1ccc(CCCOC(=O)C[N+]2(C)CCCC2)cc1 | 6
Cc1cccc(N2CC(C)Cn3c2nc2c3c(=O)n(CC(=O)OCc3ccccc3)c(=O)n2C)c1 (stereo not given) | 5
CCCN(CCC)C(=S)Nc1cc(C(=O)OC)ccc1C(=O)OC | 3
CCc1ccccc1NC(=O)Cc1cn(C)c2ccccc12 | 10

Structure (SMILES) | fluorescence (KMESF)
CCOC(=O)c1c(/N=C/c2cc(C)ccc2O)sc2c1CCC2 | 14
CN(c1ccccc1)c1ccc(/C=c2\s/c(=C(/C#N)C(=O)C(C)(C)C)n(Cc3ccco3)c2=O)cc1 | 453 (active)
CCOCN(C(=O)Cn1c(C(C)O)nc2ccccc21)c1c(C)cccc1CC (stereo not given) | 57 (active)
Cc1ccc(C(=O)COC(=O)CCN2C(=O)C3C4CC(C(Br)C4Br)C3C2=O)cc1 (stereo not given) | 14
Cc1ccc(NC(=O)c2cccnc2C(=O)Nc2ccc(C)cc2)cc1 | 10
O=C(Nc1ccccc1)c1cccnc1Nc1ccccc1 | 8
O=C(CCC(=O)N1CCCC1)Nc1ccc([N+](=O)[O-])cc1 | 9
O=C(c1cccc(S(=O)(=O)Nc2ccccc2Cl)c1)N1CCN(C(=O)c2ccco2)CC1 | 12
O=C(CCCCn1c(=O)[nH]c2ccccc2c1=O)NCc1ccc2c(c1)OCO2 | 81 (active)
Cc1ccc(N/C=C/C(=O)c2ccccc2)cc1C | 14
O=C(NC1CC1)c1ccc2c(c1)NC(=O)c1ccccc1S2 | 80 (active)
CS/C(=C\[N+](=O)[O-])Nc1ccc(C)cc1 | 12
OCCn1c(-c2ccccc2)csc1=Nc1ccccc1 | 3
Cc1ccc(-c2noc(CCC(N)=O)n2)cc1 | 19
Cc1ccnc(NC(=O)CCC(=O)N(CC(=O)NCCc2ccccc2)Cc2cccs2)c1 | 9
COc1ccc(CCNC(=O)CN(c2ccccc2)S(C)(=O)=O)cc1 | 9
CCN1CCN(Cc2c(O)ccc3c(=O)c(-c4ccc(OC)c(OC)c4)c(C(F)(F)F)oc23)CC1 | 16
O=C(N/N=C/c1cccc2cccnc12)[C@H]1C[C@@H]1c1ccccc1 | 4
COc1cc(CO)c(C2(CO)CCCC2)cc1OC | 36
O=C(Cc1c[nH]c2ccccc12)OCCOC(=O)Cc1c[nH]c2ccccc12 | 21
CNC(=S)NNC(=O)c1oc2nc(-c3ccccc3)cc(-c3ccco3)c2c1N | 7
CC(C)COC(=O)n1c(=O)oc2ccc(S(=O)(=O)N3CCCCC3)cc21 | 7
COc1ccc2c(c1)cc1n2CCN=C1NN | 7
COC(=O)c1ccccc1OCC(=O)N1CCN(c2ccc(Cl)cc2)CC1 | 189 (active)

Structure (SMILES) | fluorescence (KMESF)
O=C(CSc1ccc2nnc(-c3ccccc3)n2n1)N1CCCc2ccccc21 | 76 (active)
COc1ccc(CCNC(=O)CCCCn2c(=O)[nH]c3ccccc3c2=O)cc1OC | 39
Cc1ccccc1N(C(=O)Cc1cccs1)C(C(=O)NC1CCCCC1)c1cn(C)nc1C (stereo not given) | 12
Fc1ccccc1C(c1nnnn1Cc1ccc2c(c1)OCO2)N1CCN(Cc2ccccc2)CC1 (stereo not given) | 5
COc1cc(NC(=S)NNC(=O)CC(C)C)c(OC)cc1Cl | 13
CC(NC(=O)c1ccc(N2CCNCC2)c([N+](=O)[O-])c1)C12CC3CC(CC(C3)C1)C2 (stereo not given) | 9
S=C(NCCc1ccccc1)NCc1ccccc1Cl | 13
COc1ccccc1NC(=O)CCCc1c[nH]c2ccccc12 | 257 (active)
O=S(=O)(NCCc1csc(-c2ccccc2)n1)c1cccnc1 | 5
CCOC(=O)c1oc2c(CN3CCN(C)CC3)c(O)ccc2c(=O)c1-c1ccc(Br)cc1 | 189 (active)
Cc1cccc(N2CCN(Cc3c(C)n(C)n(-c4ccccc4)c3=O)CC2)c1C | 16
O=C(NCCCc1ccccc1)C1CCC(CNc2c(N3CCCCC3)c(=O)c2=O)CC1 (stereo not given) | 7
Cn1c(SCC(=O)N2CCCc3ccccc32)nc2ccccc2c1=O | 4
N=C(N)SCc1cccc2ccccc12 | 68 (active)
COC(=O)c1ccc(C2CC(=O)Nc3cc(OC)c(OC)cc32)cc1 (stereo not given) | 19
Cc1ccc(CN2C(=O)N/C(=C/c3cc(C)n(-c4ccccn4)c3C)C2=O)cc1 | 16
Cc1ccc(NC(=O)Nc2nnc(-c3ccncc3)s2)cc1 | 6
C/C=C/C(=O)Nc1ccc(N2CCN(c3ccc(C(F)(F)F)cn3)CC2)nc1 | 8
NC(=O)N/N=C\c1cccs1 | 12
COc1cc2c(cc1OC)C(c1ccc(C)o1)CC(=O)N2 (stereo not given) | 22
O=C(CCCCCn1c(=O)[nH]c2ccccc2c1=O)NCCc1c[nH]c2ccccc12 | 14
COc1ccc(CCN2C(=O)CC(N3CCC(C(N)=O)CC3)C2=O)cc1OC (stereo not given) | 5
